High-throughput results from PubChem.
PLK1 PBD block: qHTS for Inhibitors of PLK1-PDB (polo-like kinase 1 - polo-box domain): Primary Screen | Serine/threonine-protein kinase PLK1 (Homo sapiens), P53350 | Plk1 PBD binding of FITC phosphopeptide, fluorescence polarization | Potency, µM, without a hit: max response, negative = inhibition, usual class: inhibitors | actives 2.8% (n = 360,000) | AID 720504, 2013; also: series mostly up to about 57 µM; % is scaled to controls: 0 for no effect and ±100 for the full control effect; nearly all actives have a fitted effect of over 65% in size
Target sequence (P53350 whole entry, looked up, the tested form may be a part): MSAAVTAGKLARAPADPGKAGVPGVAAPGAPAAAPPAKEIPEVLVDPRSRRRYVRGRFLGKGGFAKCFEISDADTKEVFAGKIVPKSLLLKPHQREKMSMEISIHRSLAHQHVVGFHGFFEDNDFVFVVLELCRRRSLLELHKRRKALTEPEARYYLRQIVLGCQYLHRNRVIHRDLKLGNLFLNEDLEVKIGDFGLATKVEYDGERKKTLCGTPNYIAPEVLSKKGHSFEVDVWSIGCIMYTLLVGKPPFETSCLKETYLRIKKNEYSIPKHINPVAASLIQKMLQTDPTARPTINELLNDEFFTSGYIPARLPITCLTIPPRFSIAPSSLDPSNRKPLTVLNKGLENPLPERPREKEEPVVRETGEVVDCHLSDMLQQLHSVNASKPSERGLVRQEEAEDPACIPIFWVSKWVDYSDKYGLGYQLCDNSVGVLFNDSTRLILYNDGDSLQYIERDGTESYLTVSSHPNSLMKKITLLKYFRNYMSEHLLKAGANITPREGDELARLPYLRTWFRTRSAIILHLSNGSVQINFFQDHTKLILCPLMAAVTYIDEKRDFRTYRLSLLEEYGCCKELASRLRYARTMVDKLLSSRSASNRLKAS
HP1b binding inh: HTS for Inhibitors of HP1-beta Chromodomain Interactions with Methylated Histone Tails. Potency, µM (series often up to 114 µM), for inactives: at the top dose activity change, negative = inhibition, actives largely listed as inhibitors. Chromobox protein homolog 1 (Homo sapiens), P83916. actives 0.56% (n = 390,000). AlphaScreen HP1-beta / biotin-H3K9me3 peptide binding; also: nearly all actives have a fitted effect of over 70% in size
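AlphaScreen: HP1-beta (50 nM) preformed 30 min with biotin-H3(1-18)K9me3 peptide (50 nM) in PBS pH 7.4, 0.01% Tween-20. Compound added for 30 min at RT, then streptavidin donor/nickel chelate acceptor beads (10 ug/mL) for 30 min.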
VDR inh: Inhibitors of the vitamin D receptor (VDR): qHTS; Vitamin D3 receptor (Homo sapiens), P11473; VDR-SRC2-3 peptide fluorescence polarization, 2 h; Potency, µM, inactives show max response, negative = inhibition, usual class: inhibitors; actives 0.93% (n = 400,000); AID 504847, 2011; also: % is scaled to controls: 0 for no effect and ±100 for the full control effect
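Signal is fluorescence polarization, reporting how far test compounds block the interaction of VDR with the SRC2-3 coregulator peptide after a 2 h room-temperature incubation.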
G9a block: qHTS Assay for Inhibitors of Histone Lysine Methyltransferase G9a. Potency, µM (titrated, usually from 102 µM), inactives show at the top dose activity, negative = inhibition, hits mostly inhibitors. actives 8.8% (n = 350,000). G9a H3K9 monomethylation, AlphaScreen, 2 h. AID 504332, 2011; also: % is scaled to controls: 0 for no effect and ±100 for the full control effect; nearly all actives have a fitted effect of over 75% in size
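G9a (20 nM) preincubated 15 min RT with compounds, then 500 nM biotinylated H3K9 peptide and 20 uM SAM added; 2 h RT reaction. Monomethyl-H3K9 product detected by AlphaScreen with anti-H3K9me1 antibody, streptavidin donor and anti-rabbit IgG acceptor beads.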
JMJD2A Tudor inh: qHTS Assay for Inhibitors of JMJD2A-Tudor Domain; Lysine-specific demethylase 4A (Homo sapiens), O75164; actives 4.4% (n = 390,000); Potency, µM (highest dose often 114 µM), without a hit: at the top dose activity change, negative = inhibition, usual class: inhibitors; AID 504339, 2011; AlphaScreen JMJD2A-Tudor / H3K4me3 peptide binding; also: % is scaled to controls: 0 for no effect and ±100 for the full control effect; nearly all actives have a fitted effect of over 50% in size
BAZ2B inh: qHTS Assay for Inhibitors of BAZ2B; Potency, µM (top dose mostly 114 µM), for inactives: at the top dose activity change, negative = inhibition, most hits filed as inhibitors; AID 504333, 2011; Bromodomain adjacent to zinc finger domain protein 2B (Homo sapiens), Q9UIF8; actives 4.4% (n = 360,000); AlphaScreen BAZ2B-H3K14Ac peptide displacement; also: % is scaled to controls: 0 for no effect and ±100 for the full control effect; nearly all actives have a fitted effect of over 60% in size
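AlphaScreen luminescence quantifies BAZ2B engagement of H3K14Ac peptide; the protein and biotinylated peptide are both at 50 nM final, buffer PBS pH 7.4 with 0.01% Tween-20, all steps at room temperature.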
* = called active by the depositor; ? = inconclusive; / = no result shown; [ ] = another dose, or the depositor's remark. In the library only some 11% were active in any assay of this set; here they are far more common. Calls follow the shape of the dose curve; as a rule, active = well fitted curve in the direction sought with a large enough effect; inconclusive = small, poorly fitted or top-dose-only effect, or another doubt; inactive = no such curve, though single readings can be large; an effect the other way counts as inactive or inconclusive. Potency is read from the fitted curve at half-maximal effect.

SMILES	PLK1 PBD block	HP1b binding inh	VDR inh	G9a block	JMJD2A Tudor inh	BAZ2B inh
CCOc1cc(-c2n[nH]c(=S)n2Cc2ccccc2)ccc1OC(F)F	-6%	13%	-13%	?	-30%	-10%
CCCc1nc2c(=O)n(C)c(=O)[nH]c2n1CCC	-11%	12%	2%	?	-7%	2%
CC1(C)NC(=O)N(CCOCCOc2ccccc2-c2ccccc2)C1=O	1%	64%	-6%	-5%	-6%	-22%
O=C1CC(/C=C/c2ccc([N+](=O)[O-])cc2)=Nc2ccccc2N1	?	-14%	-24%	/	-10%[11.4 µM]	?
COc1ccc(/C=N/NC(=O)COc2ccc3ccccc3c2)c(C(=O)O)c1OC	27µM*	20%	79µM*	-6%[59 µM]	50µM*	-11%
O=C(N/N=C\c1ccc(-c2cccc(Cl)c2)o1)C(=O)NC1CCCC1	-4%	18%	10%	-27%	9%	-19%
CCc1cc(=O)oc2cc(C)c(CN3CCCCC3)c(O)c12	-30%	-32%	?	-25%[59 µM]	56µM*	20µM*
O=C(c1cc(-c2ccc(Cl)cc2)on1)N1CCCCCC1	27µM*	5%	?	-13%[59 µM]	25µM*	2%
COc1cccc2sc(N(Cc3cccnc3)C(=O)c3ccc(S(=O)(=O)N(C)C)cc3)nc12	/	8%	12%	-16%[59 µM]	-29%	-22%
COC(=O)c1nnc(SC)nc1C(=O)OC	/	/	-6%	/	/	/
O=C(NCC(c1cccs1)N1CCOCC1)c1ccccc1NS(=O)(=O)c1cc([N+](=O)[O-])ccc1Cl (stereo not given)	-7%	26%	-22%	45µM*	-7%	-4%
Cn1c(N)c(C(=O)CSc2n[nH]c(N)n2)c(=O)n(C)c1=O	1%	43%	4%	?	-14%	12%
N#CC1=C(N)n2c(s/c(=C\c3cccs3)c2=O)=C(C#N)C1c1cccs1 (stereo not given)	-20%	20%	9%	35µM*	-19%	-4%
COCCn1c(-c2ccc(-c3ccccc3Cl)o2)nc2c1c(=O)[nH]c(=O)n2CC(C)C	-5%	11%	5%	22µM*	-28%	1%
CC1(C)Cc2c(sc(NC(=O)c3ccccc3)c2C(=O)O)CO1	13µM*	-17%	-19%	45µM*	-4%	-35%
Cc1ccc(N2CC(C(=O)Nc3nnc(SCC(=O)NCC4CCCO4)s3)CC2=O)cc1C (stereo not given)	-7%	39%	-22%	40µM*	-3%	-7%
O=C(COC(=O)C1CCC(=O)N1)Nc1ccccc1OC(F)F (stereo not given)	-4%	39%	0%	/	-7%	/
CCC(C)NCCOc1ccc(Br)cc1 (stereo not given)	-7%	?	6%	13µM*	3.5µM*	?
CCOC(=O)c1c(C)n(C)c2ccc(OC)c(NC(=O)c3cccs3)c12	30µM*	-21%	-9%	20%[59 µM]	?	-8%
Clc1nc(NCC2CCCO2)c2[nH]cnc2n1 (stereo not given)	/	18%[57 µM]	-26%	/	-7%[57.1 µM]	/
CCCCCC#CCC#CCC#CCC#CCCCC(=O)O	/	/	/	10µM*	/	4µM*
COc1ccccc1NS(=O)(=O)c1cc(NC(=O)c2cc[n+]([O-])cc2)ccc1N1CCCC1	3µM*	?	-30%	?	63µM*	/
O=C(Nc1ccc(F)cc1F)C1CCN(c2ncccn2)CC1	/	31%	5%	0%[59 µM]	-10%	-8%
Cc1ccc(C)c(NC(=S)NNC(=O)c2cc3c(s2)CCC(C)C3)c1 (stereo not given)	-12%	-19%	7%	35µM*	-32%	-6%
CC(C)(C)[C@H]1COC(=O)[C@H](NC(=O)OCC2c3ccccc3-c3ccccc32)C/C=C\C[C@@H](CC(=O)N(CCO)Cc2ccccc2)C(=O)N1	-9%	22%	19%	/	-24%	/
SMILES	PLK1 PBD block	HP1b binding inh	VDR inh	G9a block	JMJD2A Tudor inh	BAZ2B inh
COC(=O)c1ccc(CNC(=O)C2CCC(=O)N(C3CCCCCC3)C2)cc1 (stereo not given)	-3%	18%	11%	0%	-9%	-2%
COCc1cc(C)nc(OCC(=O)N/N=C/c2ccc(-c3cccc([N+](=O)[O-])c3)o2)c1C#N	/	/	/	50µM*	/	-36%
CCOC(=O)c1cc2c(ccn2C)n1Cc1ccc(Cl)cc1	-9%	-22%	3%	50µM*	56µM*	50µM*
CCOc1ccccc1C1C(C(=O)Nc2ccccc2)=C(C)Nc2nc(SCC(=O)c3ccc(C)cc3)nn21 (stereo not given)	/	7%	18%	9%[59 µM]	-24%	-22%
CSC1=N/C(=C\c2ccccc2Cl)C(=O)N1N(C)C	2%	38%	-6%	-8%	-21%	-20%
COc1cc(Cl)cc(/C=N\NC(=O)c2ccc3c(c2)OCO3)c1O	-24%	/	/	/	/	/
CCN(CC)CCN1C(=O)C(=O)/C(=C(/O)c2c(C)[nH]c(C(=O)OC)c2C)C1c1ccco1 (stereo not given)	-3%	14%	13%	?	?	-36%
O=C(O)c1ccc2c(c1)C1C=CCC1C(c1ccncc1)N2 (stereo not given)	1%	27%	19%	?	-3%	56µM*
COc1ccc(C(=O)NC2CC(C)(C)NC(C)(C)C2)cc1S(=O)(=O)N1CCOCC1	-4%	/	/	/	/	/
COC(=O)C(C)n1cnc2c(nnn2-c2ccccc2)c1=O (stereo not given)	-5%	32%	-19%	89µM*	-3%	-5%
CCCCCC(=O)N(O)C1CC(=O)N(c2ccccc2)C1=O (stereo not given)	?	-78%	20µM*	1.4µM*	22µM*	-29%
Cc1ccc(/C=C/C(=O)Nc2ccccc2C(N)=O)o1	/	5%	4%	10µM*	-18%	-2%[57.1 µM]
COc1ccc(C(=O)COC(=O)c2nc3nccc(C)n3n2)cc1F	-1%	46%	-8%	4%[12.7 µM]	-5%	2%
O=C(Cc1ccsc1)NNC(=O)c1ccccc1Cl	-6%	10%	3%	-3%	-10%	5%
CCN(CC)CCCn1c2c(c(SCC(=O)Nc3cc(OC)cc(OC)c3)nc1=O)CCC2	-13%	33%	-8%	50µM*	-9%	2%
O=C(CSc1nc2ccccc2n1S(=O)(=O)c1ccccc1)N1CCCCC1	0%	42%	2%	71µM*	0%	-6%[57.1 µM]
O=C(Nc1ccc(S(=O)(=O)N2CCCCC2c2cccnc2)cc1)c1ccc(Br)cc1 (stereo not given)	/	28%[57 µM]	8%	6%[59 µM]	-14%	-13%
Cc1nn(S(=O)(=O)c2ccc(C(C)(C)C)cc2)c(C)c1S(=O)(=O)N1CCCCCC1	/	20%[57 µM]	17%	-3%[59 µM]	-28%	-26%
N#Cc1nc(-c2ccco2)oc1N1CCN(c2ccccc2)CC1	-1%	?	5%	?	?	13µM*
